Screens (PubChem)
Hits are enriched below; roughly 0.5% of the tested compounds scored in any of these assays.
E coli growth-1 = bacterial growth inhibition, counter-screen for AddAB inhibitors. E. coli V3065 growth, OD600 absorbance, 18 h. inhibition, % at 11.9 µM. hit rate 0.27% among 330,000. AID 449728;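 active means inhibition above the campaign's mean inhibition across all tested compounds plus 3 SD, cut at about 9.9% in these data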;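 further: uninfected addAB+ strain grown without phage in ampicillin broth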
AddAB inh = less growth of phage-infected E. coli with AddAB; AID 435030; inhibition, % at 11.9 µM; E. coli expressing H. pylori AddAB, absorbance growth; hit rate 0.29% among 330,000; in the data active means inhibition above about 12%
Tat transport = E. coli Tat transport inhibition; E. coli MC4100 TorA-mCherry Tat export, fluorescence; inhibition, % at 10 µM; hit rate 0.036% among 340,000; AID 488895;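 active means mean replicate inhibition at least 50% and at least half of replicates individually reaching 50%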;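 further: exported cargo escapes ClpAP degradation while cytoplasmic cargo is degraded and loses fluorescence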
E coli growth-2 = blocks Escherichia coli growth. OD600, 23 h; active compounds read low. hit rate 0.21% among 330,000. OD600 absorbance (test concentration not listed);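 active means OD600 absorbance below the run mean of sample wells minus 3.6 SD, in any replicate, cut at about 0.56 in these data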
phage Ecoli inh = E. coli growth loss with phage present | hit rate 0.26% among 360,000 | inhibition, % at 11.9 µM | AID 651602 | growth absorbance; in the data active means inhibition above about 11%
AddAB conf = confirmation screen: growth loss of phage-infected E. coli expressing H. pylori AddAB; inhibition, % at 11.9 µM; E. coli V3065 expressing H. pylori AddAB, T4 phage, OD; T4 phage with gene 2 nonsense mutations; hit rate 64% among 880; shares compounds with AddAB inh; AID 488942;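 active means mean inhibition above a set limit taken from the earlier primary screen, cut at about 13% in these data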;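 further: higher means less bacterial growth since AddAB block lets phage replicate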
RecBCD counter = reduces growth of phage-infected RecBCD+ E. coli, AddAB inhibitor counter-screen; hit rate 73% among 880; inhibition, % at 11.9 µM; shares compounds with AddAB inh; E. coli V66 + mutant T4 phage, OD growth;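 active means mean inhibition above the mean of solvent-only control wells plus 3 SD, cut at about 4% in these data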;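 further: optical density read after an 18 h incubation at 37 °C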
bact viab count = counter-screen for AddAB inhibitors: inhibitors of bacterial viability; hit rate 35% among 880; inhibition, % at 11.9 µM; shares compounds with AddAB inh; absorbance (AddAB counterscreen); in the data active means inhibition above about 25%
A number is an active result; i = inactive; nt = no result shown.

SMILES | E coli growth-1 | AddAB inh | Tat transport | E coli growth-2 | phage Ecoli inh | AddAB conf | RecBCD counter | bact viab count
O=C(CSc1nc2ccccc2o1)Nc1ccc(N2CCOCC2)cc1 | 13 | 13 | i | i | i | 15 | 9.7 | i
CCN(c1cccc(C)c1)S(=O)(=O)c1cccc2nsnc12 | i | i | i | i | i | nt | nt | nt
CC(CC(=O)Nc1ccc(Br)cc1)=NNC(=O)c1cccc(O)c1 | nt | nt | nt | i | nt | nt | nt | nt
COc1ccc(S(=O)(=O)N/N=C\c2ccc([N+](=O)[O-])o2)c(OC)c1 | 24 | 30 | i | nt | i | 100 | 8.3 | 40
CC(=O)Oc1cc(O)c2c(=O)c(OC(C)=O)c(-c3ccc(OC(C)=O)c(OC(C)=O)c3)oc2c1 | i | 16.1 | i | i | nt | 14.1 | 4.2 | i
COc1ccc(-c2nnc(NC(=O)c3ccc(F)cc3)o2)cc1 | i | 15 | i | i | i | 17 | 12 | i
Cc1cccc(N(C)S(=O)(=O)c2cccc3nsnc23)c1 | i | 14 | i | i | i | i | i | i
CCOC(=O)c1sc(NC(=O)Nc2ccccc2Cl)cc1C | i | i | i | i | i | nt | nt | nt
CCCS(=O)(=O)N1CCC(C(=O)NCc2ccccc2Cl)CC1 | i | 12 | i | i | i | 14 | 5.8 | i
O=C(Nc1ccc(N2CCCC2)c(Cl)c1)c1ccc([N+](=O)[O-])o1 | nt | nt | i | i | i | nt | nt | nt
CCCC(=O)NC(c1ccc2c(c1)OCO2)c1cc(Cl)c2cccnc2c1O (stereo not drawn) | 24 | 23 | i | i | nt | 21 | 22 | i
O=C(NCc1cccs1)C1CCN(S(=O)(=O)c2cccc3cccnc23)CC1 | i | 17 | i | i | i | i | i | i
CCN1/C(=C/C=C/c2sc3ccccc3[n+]2CC)Sc2ccccc21 | i | 13 | i | nt | nt | 61 | 9.1 | i
CCCc1cc(C(=O)Nc2ccccc2SC)no1 | 91 | 98 | i | i | i | i | i | i
CCN1C(=O)NC(c2ccc(Br)cc2)C(C(=O)OC)=C1C (stereo not drawn) | nt | nt | nt | i | nt | nt | nt | nt
NNC(=O)c1cccc(Cn2cc(Br)c([N+](=O)[O-])n2)c1 | 24 | 27 | i | i | i | 97 | 12 | 67
CSc1nc2ccc(Cl)cc2[nH]1 | i | i | i | i | i | nt | nt | nt
COc1ccc(N2C(=O)C3CCCN3C2c2cccc(Br)c2)cc1 (stereo not drawn) | i | i | i | i | i | nt | nt | nt
CC1CCCCN1Cc1nc2c(c(=O)n(C)c(=O)n2C)n1Cc1c(F)cccc1Cl (stereo not drawn) | 25 | 35 | i | i | nt | i | i | i
N/C(=N/OC(=O)c1ccccc1Cl)c1ncc([N+](=O)[O-])s1 | 10.2 | 14.0 | i | nt | i | 37.4 | i | i
CC(=O)NC1CCCN(O)C(=O)/C=C(\C)CCOC(=O)C(NC(C)=O)CCCN(O)C(=O)/C=C(\C)CCOC(=O)C(NC(C)=O)CCCN(O)C(=O)/C=C(\C)CCOC1=O (stereo not drawn) | 16 | 21 | nt | nt | nt | 14 | 15 | i
Cc1ccc(S(=O)(=O)N(C)Cc2ccc(C(=O)NN=Cc3ccc(OC(F)F)cc3)cc2)cc1 | nt | nt | nt | i | nt | nt | nt | nt
CCn1cc(C(=O)O)c(=O)c2cnc(N3CCN(C(=S)Nc4ccccc4Cl)CC3)nc21 | 84 | 97 | i | i | i | 98 | i | 32
Oc1[nH]c2ccccc2c1N=Nc1ccccn1 | nt | nt | i | nt | i | nt | nt | nt
COc1ccc(NC(=O)CSc2ccc(-c3cccnc3)nn2)cc1 | i | i | i | i | i | nt | nt | nt
SMILES | E coli growth-1 | AddAB inh | Tat transport | E coli growth-2 | phage Ecoli inh | AddAB conf | RecBCD counter | bact viab count
C[N+]1(CCNC(=O)C=NO)CCCCC1 | nt | nt | nt | i | nt | nt | nt | nt
Cc1ccc(S(=O)(=O)Oc2ccccc2C=NNC(N)=S)cc1 | nt | nt | nt | i | nt | nt | nt | nt
COc1ccc(/C=N/N2CCOCC2)cc1O | i | i | i | nt | i | nt | nt | nt
NC(=O)c1c(NC(=O)c2ccc([N+](=O)[O-])o2)sc2c1CCCC2 | 18 | 23 | i | i | i | 98 | 8.8 | 28
COC(=O)c1ccc(NC(=NS(=O)(=O)c2ccccc2)c2ccccc2)cc1 | nt | nt | nt | i | nt | nt | nt | nt
C#CCNC(=O)C1=CC(c2cn(C(C)=O)c3ccccc23)C(CCCO)C(OCC)O1 (stereo not drawn) | nt | nt | nt | i | nt | nt | nt | nt
CNC(=O)Nc1cccc(C(F)(F)F)c1 | i | i | i | i | i | nt | nt | nt
COc1ccc2c(c1)[nH]c1c(=O)n(N=Cc3ccc(OC)c(CN4CCCCC4)c3)cnc12 | nt | nt | nt | i | nt | nt | nt | nt
Oc1cccnc1SCc1ccccc1 | i | i | i | i | i | nt | nt | nt
Cc1cc(NN=Cc2ccncc2)nc2ccccc12 | nt | nt | nt | i | nt | nt | nt | nt
O=C(Nc1cccc(NC(=O)c2ccccc2Cl)c1)c1ccc([N+](=O)[O-])o1 | 11 | 13 | i | nt | i | 84 | 5.5 | i
Cc1nc2ccccc2c(=O)n1/N=C/c1ccc([N+](=O)[O-])o1 | i | i | nt | nt | nt | nt | nt | nt
O=C(Nc1ccc(Cc2ccncc2)cc1)c1cccc([N+](=O)[O-])c1 | i | i | i | i | i | nt | nt | nt
CCn1cc(C(=O)NCCc2ccccc2)c(=O)c2cc(F)c(N3CCN(C)CC3)cc21 | 13 | 21 | i | i | i | 71 | i | i
CCN(C(=O)C1CCCN(c2nc(-c3ccc(OC)cc3)no2)C1)c1ccccc1F (stereo not drawn) | i | 22.1 | i | i | i | i | i | i
CCCCOCC(O)CCc1n[nH]c(=S)n1-c1ccccc1 (stereo not drawn) | 26.7 | 83.9 | i | i | i | i | i | i
CC(=O)NN1C(=O)c2ccccc2NC1c1ccc([N+](=O)[O-])o1 (stereo not drawn) | 15 | 18 | i | i | i | 79 | 5.9 | 30
O=C(NCCCNCCCNC(=O)c1ccc(/C=N/O)nc1)c1ccc(/C=N/O)nc1 | 11.7 | 19.5 | i | nt | i | i | i | i
CCOC(=O)c1c(C)nc(C)c2c(=O)oc3ccccc3c12 | 99 | 98 | i | i | i | i | i | i
Cc1ccc(N2CC(NS(=O)(=O)c3cccs3)CC2=O)cc1 (stereo not drawn) | 98.1 | 98.3 | i | i | i | i | i | i
C=CCNC(=S)NN=Cc1ccc(OCc2ccccc2)cc1 | nt | nt | nt | i | nt | nt | nt | nt
Cc1noc(NS(=O)(=O)c2ccc(NC(=O)C(F)(F)F)cc2)c1C | i | 15.1 | i | i | i | i | i | i
N#Cc1c(NC(=O)c2ccc([N+](=O)[O-])o2)sc2c1CCC2 | 11 | 16 | i | i | i | 64 | 7.3 | i
